Rab9 prom act: Rab9 promoter activation | Huh7 Rab9 promoter-luciferase reporter, luminescence, 24 h | Potency, µM (series often up to 9.22 µM), for the others: top-dose activation, negative = inhibition, usual class: activators | hit rate 2.8% among 320,000 | AID 485297; further: % of control where 0% means no effect; nearly all actives have a fitted effect of over 60% in size
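Rab9 promoter-driven luciferase in stably transfected Huh7 cells; 1500 cells/well rested 2 h, exposed to compound in DMSO for 24 h at 37 °C, 5% CO2. Luminescence read 10 min after adding luciferase reagent at ambient temperature.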
ELG1 repair inh: blocks ELG1-dependent DNA repair in HEK293T cells. HEK293T ELG1-luciferase reporter, luminescence, 16 h; DNA damage induced by 5-fluorouridine. Potency, µM (top dose mostly 46.1 µM), for the others: at the top dose activity change, negative = inhibition, hits mostly inhibitors. hit rate 2.3% among 330,000. AID 504467; further: on the % scale 0 is the no-effect control and ±100 the full control effect; nearly all actives have a fitted effect of over 55% in size
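In this reporter screen, reduction of luminescence relative to DMSO vehicle indicated activity. Compounds and 5-fluorouridine were added together to 2,000 cells per well, incubated for 16 hr at 37 °C, then developed with ONE-Glo.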
FLuc modulator: firefly luciferase modulation, counter-screen for miR-21 project; purified FLuc, Km substrates, luminescence inhibition; hit rate 6.9% among 360,000; AID 588342; Potency, µM (highest dose often 57.5 µM), for the others: at the top dose activity change, negative = inhibition, actives largely listed as inhibitors; P08659;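 further: plate controls were vehicle for no effect and reference inhibitor for full effect; nearly all actives have a fitted effect of over 55% in size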
Target sequence (P08659 whole entry, looked up): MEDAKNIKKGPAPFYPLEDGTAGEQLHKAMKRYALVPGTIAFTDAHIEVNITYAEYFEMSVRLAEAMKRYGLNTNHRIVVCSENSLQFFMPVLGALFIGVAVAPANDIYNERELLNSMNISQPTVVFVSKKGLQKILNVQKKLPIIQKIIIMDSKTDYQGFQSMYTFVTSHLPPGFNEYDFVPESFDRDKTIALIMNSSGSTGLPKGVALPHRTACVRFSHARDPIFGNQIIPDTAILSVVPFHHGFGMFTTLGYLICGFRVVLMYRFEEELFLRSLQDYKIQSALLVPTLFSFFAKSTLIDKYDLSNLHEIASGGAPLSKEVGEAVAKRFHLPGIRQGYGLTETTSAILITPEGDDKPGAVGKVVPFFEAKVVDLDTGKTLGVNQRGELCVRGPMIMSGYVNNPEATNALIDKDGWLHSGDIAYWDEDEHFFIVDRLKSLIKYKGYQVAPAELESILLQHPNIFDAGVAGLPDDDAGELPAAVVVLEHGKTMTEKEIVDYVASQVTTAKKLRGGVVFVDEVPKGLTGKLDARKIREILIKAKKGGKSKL
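Biochemical qHTS of compounds, final roughly 60 µM downward over six points, against 10 nM purified firefly luciferase using Km concentrations of substrates (10 uM D-luciferin, 10 uM ATP) in Tris acetate pH 7.5 buffer; luminescence output.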
SMN2 splice up: increases expression of the SMN2 splice variant; Potency, µM (doses to about 46.1 µM), for inactives: at the top dose activity change, positive = activation, actives largely listed as activators; AID 1458; hit rate 2.8% among 210,000; HEK293 SMN2-luciferase splicing reporter, luminescence, 30-36 h; further: % of control where 0% means no effect; nearly all actives have a fitted effect of over 55% in size
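qHTS luciferase splicing reporter: luminescence rises when SMN2 exon 7 is included in transfected HEK293 cells. Compound exposure lasted 30-36 h at 37C, with 4.5 mM final sodium butyrate as control, followed by a ONE-Glo read.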
NPC1 promoter act: activators of NPC1 promoter; Huh7 NPC1 promoter luciferase reporter, 24 h; Potency, µM (series often up to 9.22 µM), for inactives: top-dose activation, hits mostly activators; hit rate 2.4% among 320,000; AID 485313; further: % of control where 0% means no effect; nearly all actives have a fitted effect of over 60% in size
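NPC1 promoter–luciferase Huh7 cells; 24 h compound; luminescence.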
ELG1 genotoxic: induces genotoxicity in HEK293T cells with luciferase-tagged ELG1. hit rate 1.3% among 330,000. Potency, µM (doses to about 46 µM), inactives show at the top dose activity change, positive = activation, most hits filed as activators. HEK293T ELG1-luciferase reporter, luminescence, 16 h; further: % of control where 0% means no effect; nearly all actives have a fitted effect of over 60% in size
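Cells (2,000/well) expressing the ELG1-luciferase fusion are dosed by pin tool and kept 16 hr at 37 °C, 5% CO2. Signal comes from ONE-Glo luciferase reagent after 30 min at room temperature.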
* hit, by the source's call; u = inconclusive; x = no result shown; [ ] = dose if it differs, or a comment. Compounds with a hit are over-represented: about 9.2% of the library has one in this group of screens. The call rests on the fitted dose curve; in most records, active means well fitted curve in the direction sought with a large enough effect; inconclusive means small, poorly fitted or top-dose-only effect, or another doubt; inactive means no such curve, though single readings can be large; an effect the other way counts as inactive or inconclusive. Potency means the concentration at half of the fitted maximal effect.

SMILES	Rab9 prom act	ELG1 repair inh	FLuc modulator	SMN2 splice up	NPC1 promoter act	ELG1 genotoxic
CCc1ccc2oc(-c3ccc(C)c(NC(=O)c4cc([N+](=O)[O-])ccc4N4CCOCC4)c3)nc2c1	x	x	1.7µM*	16%	x	x
COc1ccc(-c2cn3cc(C(F)(F)F)cc(Cl)c3n2)cc1	2.2µM*	u	3µM*	2.8µM*	u	5.8µM*
Clc1ccc(-c2noc(CN3CCCCC3)n2)cc1	x	x	x	-3%[9.22 µM]	x	x
Cc1ccccc1C(=O)N1CCN(c2ccc(NC(=O)c3ccco3)cc2Cl)CC1	-9%	2.1µM*	2%	-94%	-3%	-33%
O=C1/C(=C\c2ccccc2)SC(=S)N1CCC(=O)N1CCCCC1CCO (stereo not given)	0%	-3%	17µM*	x	-8%	-5%
Cc1ccc2[nH]cc(C(=O)NCc3cccs3)c(=O)c2c1	-2%	u	-13%	-24%	-7%	-3%
CC(=O)c1cccc(NC(=O)c2c(-c3c(F)cccc3Cl)noc2C)c1	-3%	3%	11%	x	-3%	2%
COc1cc(C(=O)Nc2sc3c(c2C(N)=O)CCC(C)C3)cc(OC)c1OC (stereo not given)	x	x	-2%	0%	x	x
CCOC(=O)N1CCC(NC(=O)c2cc(C(=O)Nc3cccc(C(F)(F)F)c3)ccc2CO)CC1	-6%	8.2µM*	-11%	-51%	-13%	-8%
Cc1ccc(C(=O)Nc2cccc(NC(=O)c3cccs3)c2)c(C)c1	6%	-18%	12µM*	x	0%	-7%
COc1ccc(-n2ncc3c(N4CCCCC4)ncnc32)cc1	u	u	0.17µM*	-111%	-17%	0.065µM*
COc1ccc(C(=O)/C=C2/Sc3cc4c(cc3N2C)OCO4)cc1	u	u	u	x	17%	u
CCOc1cccc2sc(N3CCN(C(=O)c4ccc5c(c4)CCCC5)CC3)nc12	x	x	-19%	x	x	x
CSc1ccc(C(=O)N2CCc3ccc(NC(=O)c4ccccn4)cc3C2)cc1	u	u	19µM*	x	u	-34%
Cc1c(C(=O)NCc2ccc3c(c2)OCO3)oc2ccc(S(=O)(=O)N3CCC(C)CC3)cc12	-12%	8.2µM*	2%	-49%	-10%	-4%
CC(C)N(Cc1ccccc1)C(=O)COC(=O)c1cc[n+]([O-])cc1	x	28%	x	x	x	1%
CC(=O)c1c(C)[nH]c(C(=O)N2CCN(c3cc(Cl)ccc3C)CC2)c1C	-15%	3.7µM*	6%	7%	-23%	-17%
COc1ccc(CCn2nc(C)c([N+](=O)[O-])c2C)cc1	3.2µM*	u	12µM*	x	3.2µM*	16µM*
CCOc1ccc(NC(=O)CSc2nnc(CNC(=O)C34CC5CC(CC(C5)C3)C4)n2CC)cc1	x	x	-13%	-2%	x	x
Oc1ccc(/C=N/NC(=S)NC2CC3CCC2C3)cc1 (stereo not given)	u	u	u	x	3.2µM*	u
Cc1ccc2sc(NNC(=O)C3COc4ccccc4O3)nc2c1C (stereo not given)	2%	2%	0%	10µM*	-1%	-2%
COc1ccc(-c2noc(CCC(=O)NC3CCCCCC3)n2)cc1	1%	0%	u	x	-2%	-2%
Cc1cccc(N2CCN(C(=O)c3cccn3-c3nnc(N4CCCCC4)s3)CC2)c1C	x	x	-19%	x	x	x
COc1ccc(C(=O)Nn2c(C)nc3ccccc3c2=O)c(OC)c1	15%	-5%	7%	x	1%	0%
CCOC(=O)c1cccc(Nc2nc(C(=O)OCC)nc3ccccc23)c1	x	x	1%	x	x	x
SMILES	Rab9 prom act	ELG1 repair inh	FLuc modulator	SMN2 splice up	NPC1 promoter act	ELG1 genotoxic
COc1cccc(CNC(=O)C(CC(C)C)NC(=O)c2ccccc2C)c1 (stereo not given)	-1%	3%	-2%	x	1%	-4%
Cc1ccc(C(=O)c2cn(Cc3cccc(Cl)c3)c3nc(C)ccc3c2=O)cc1	x	x	-6%	0%	x	x
Cc1ccc(OC(C)C(=O)O)cc1C (stereo not given)	9%	14%	-4%	11%	-2%	-2%
CCOC(=O)c1sc(NC(=O)Cc2ccc(F)cc2)nc1C	2%	u	u	-27%	1%	3%
COc1ccc(NC2CCCN(C(=O)CN3CCOC3=O)C2)cc1 (stereo not given)	u	u	11µM*	x	u	u
O=C(CCNS(=O)(=O)c1ccccc1C(F)(F)F)NCCCc1ccccc1	-2%	12%	-1%	x	0%	1%
Cc1cccc(NC(=O)Nc2nnc(N(C)C3CCCCC3)s2)c1C	x	x	-14%	x	x	x
CCOC(=O)C1CCCN(C(=O)Cn2ncc3c4ccccc4n(C)c3c2=O)C1 (stereo not given)	x	x	-9%	2%	x	x
Cc1cc(C(=O)Nc2nnc(-c3ccccc3)s2)no1	u	u	27µM*	-3%	26%	20%
COC(=O)CNc1nc(-c2ccncc2)nc2ccccc12	2%	u	1%	-3%	-3%	-1%
O=C1N[C@@H](Cc2c[nH]c3ccccc23)COC(=O)[C@H](Cc2ccc(F)cc2)C/C=C\C[C@@H]1CC(=O)N(CCO)Cc1ccccc1	x	23µM*	x	x	x	-9%
Cc1ccsc1/C=N/N=C/c1sccc1C	1.6µM*	u	1.1µM*	x	4µM*	u
CSCCNC(=O)c1cccc(Cl)c1	-1%	17%	1%	-10%	-2%	0%
CCn1nc(C)c2c(-c3ccccc3)cc(=O)n(C(C)C(=O)NCCc3ccccc3)c21 (stereo not given)	x	x	-15%	x	x	x
CCOc1ccc(Nc2nc(Cc3nnc(SCC(N)=O)o3)cs2)cc1	-1%	6%	15µM*	-13%	-2%	5%
O=C(/C=C/c1ccc(Cl)c(Cl)c1)NC1=NCCS1	2.2µM*	u	u	15%	2.8µM*	18%
COc1cccc(-c2cc(C(=O)Nc3cccnc3)c3ccccc3n2)c1	4%	u	27µM*	x	0%	-14%
CCc1ccc(NC(=O)C(C)n2nnc3sc(-c4ccccc4)cc3c2=O)cc1 (stereo not given)	x	x	-16%	10%	x	x
COc1ccc(C2=NN(c3ccc(C(=O)O)cc3)C(c3ccc(OC)c(OC)c3)C2)cc1 (stereo not given)	10%	u	u	x	16%	23µM*
Cc1cc(/C=C2\SC(=S)NC2=O)c(C)n1-c1ccccc1	0.63µM*	u	0.54µM*	x	1µM*	u
COc1ccc(CNC(=O)c2c(C)nc3ccccn23)cc1	-2%	13µM*	1%	-66%	-1%	-7%
Cc1cc(=O)oc2cc(NC(=O)c3ccccc3OC(F)F)ccc12	3.2µM*	u	u	x	4µM*	u
CC(=O)c1cc(-c2ccc(F)cc2)n(CC(=O)NC2CCCCCC2)c1C	x	x	-1%	x	x	x
CCOC(=O)C1=C(C)N(c2ccccc2)C(=O)/C1=C\c1ccc(O)c(OC)c1	1%	u	u	x	-4%	0%
Cc1oc2ccc(O)c(CN3CCCC3)c2c1C(=O)Nc1cccc(Cl)c1C	x	x	-2%	7%	x	x

Assay outcomes as filed in PubChem BioAssay.
